Test results reported in PubChem BioAssay AID1259312 (Keith Lab, Institute of Cancer Science, University of …, 2017).
The whole screen tested about 4,500 compounds, of which about 200 (4.4%) were called active.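 How the source made its calls: active means cell survival measured by absorbance rises more than 2.5-fold over infected cells without compound; inactive means the rest.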 This excerpt belongs to a sample that is enriched for actives.

test: survival after telomere uncapping, modulators, primary screen, cell-based (AID 1259312); conditions: HCT116 + Ad-hTR-mut, MTT, 5 d; at 10 µM, hits give high values;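 further: virus expresses mutant telomerase RNA that uncaps telomeres and kills cells; compound added 2 days after infection so exposure lasts 3 days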

Structure (SMILES) | fold change
CCNc1nc(Cl)nc(NCC)n1 | 2.5 (active)
Nc1nonc1-c1nn[nH]n1 | -1.38 (inactive)
O=c1[nH]c(=O)n(Cc2ccco2)c(O)c1C=NCc1cccs1 | inactive
O=[N+]([O-])c1ccc(N2CCOCC2)cc1Cl | 4.62 (active)
CN1CCN(c2ccc([N+](=O)[O-])cc2Cl)CC1 | -1.02 (inactive)
CCc1nnc(NC(=O)CCl)s1 | 1.66 (inactive)
CC1CN(c2ccc([N+](=O)[O-])c(N3CCOCC3)c2)CCN1 (stereo not given) | -1.03 (inactive)
C#CCSc1nc2ccccc2c(=O)n1-c1ccccc1 | -2.72 (inactive)
O=[N+]([O-])c1ccc(N2CCNCC2)c2cccnc12 | -1.29 (inactive)
Clc1ccc2c(N3CCNCC3)ccnc2c1 | -2.13 (inactive)
Cc1cc(C)[n+]2cc(Br)ccc2n1 | 1.21 (inactive)
CC1CN(c2ccc([N+](=O)[O-])c3cccnc23)CC(C)N1 (stereo not given) | 3.89 (active)
CC1(C)C(C(=O)Nc2cc(Br)c(Br)c(Br)c2)C1(C)C | -1.03 (inactive)
CCC1CN2CCC1CC2C(O)c1ccnc2ccc(OC)cc12 (stereo not given) | 1.15 (inactive)
CC1CN(c2ccc([N+](=O)[O-])cc2[N+](=O)[O-])CCN1 (stereo not given) | 2.15 (inactive)
CCCCc1ccc(C=C(C#N)C#N)s1 | -1.17 (inactive)
O=[N+]([O-])c1ccc(Cl)c2nonc12 | -8.7 (inactive)
O=C(CCl)Nc1ccccn1 | -1.43 (inactive)
N#CC1=C(N)Oc2c(c(=O)oc3ccccc23)C1c1cccc2ccccc12 (stereo not given) | -1.29 (inactive)
N#CC(C#N)=Cc1c2ccccc2cc2ccccc12 | 3.81 (active)
O=C1C[C@@H]2OCC=C3CN4CC[C@]56c7ccccc7N1[C@H]5[C@H]2[C@H]3C[C@H]46 | -1.27 (inactive)
N/N=C(\N)c1nonc1N | 3.99 (active)
C[C@]12CC[C@H]3[C@@H](CC[C@]4(O)C[C@@H](O)CC[C@]34C=O)[C@@]1(O)CC[C@@H]2C1=CC(=O)OC1 | -23.3 (inactive)

Structure (SMILES) | fold change
COc1cc2c(cc1OC)C13CCN4CC5=CCOC6CC(=O)N2C1C6C5CC43 (stereo not given) | 3.18 (active)
O=C(CCl)NCc1ccco1 | 1.2 (inactive)
O=[N+]([O-])c1ccc(NCCO)c2cccnc12 | -1.59 (inactive)
COC(=O)C(N)CCCN=C(N)N[N+](=O)[O-] (stereo not given) | -1.4 (inactive)
C[C@]12CC[C@H](O)C[C@@H]1CC[C@@H]1[C@@H]2CC[C@]2(C)C(=O)CC[C@@H]12 | 1.18 (inactive)
CC1CN(c2ccccc2[N+](=O)[O-])CCN1 (stereo not given) | 1.8 (inactive)
COc1cc2c(cc1OC)C(C)NCC2 (stereo not given) | 1.05 (inactive)
N#Cc1c(/N=C/c2c(O)n(Cc3ccco3)c(=O)[nH]c2=O)sc2c1CCCC2 | inactive
CCOC(=O)c1c(NC(=O)C2C(C)(C)C2(C)C)sc2c1CCC2 | -1.33 (inactive)
COC(=O)Nc1nc2ccccc2[nH]1 | -8.68 (inactive)
NC1(Cc2ccc(Cl)cc2)CC1 | -2.29 (inactive)
CC(=O)OC1CCC2(C)C3CCC4(C)C(CC[C@]4(OC(C)=O)C(C)OC(C)=O)C3CC[C@H]2C1 (stereo not given in full) | 3.25 (active)
CN1CCN(c2ccc([N+](=O)[O-])c3cccnc23)CC1 | -1.27 (inactive)
O=[N+]([O-])c1ccc(NCCO)c2ncccc12 | 2.89 (active)
COc1ccc(CC2NCCc3cc(OC)c(OC)cc32)cc1OC (stereo not given) | -2.4 (inactive)
Nc1nonc1[N+](=O)[O-] | 1.03 (inactive)
CCNCCNc1ccc([N+](=O)[O-])c2cccnc12 | -2.62 (inactive)
CCc1cc(CC)c(C=C(C#N)C#N)c(CC)c1 | 1.07 (inactive)
CN1CCN(c2ccc([N+](=O)[O-])c(N3CCN(C)CC3)c2)CC1 | -1.49 (inactive)
COc1cc2c(cc1O)CCNC2C (stereo not given) | 4.6 (active)
COCc1c(C)cc(C)c(C=C(C#N)C#N)c1C | -1.04 (inactive)
Cc1cc(C)c(C)c(C=C(C#N)C#N)c1C | 1.51 (inactive)
